Compounds with a hit are over-represented: about 2.8% of the library has one in this group of screens.
NR1D1 modulator: Rev-erb alpha (human) modulation | Rev-erbα–FITC-DNA binding, fluorescence polarization, 90 min | actives 0.79% (n = 370,000) | activity, % at 10 µM;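 active means activity above about 14%, limit read from the data; passing the limit was not always enough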
PP1 inh: blocks human PP1-alpha phosphatase, a PP5 counter-screen | P62136 | purified PP1alpha, OMFP fluorescence | inhibition, % at 6.7 µM | actives 0.9% (n = 320,000);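 active means inhibition above the mean inhibition of all tested compounds plus 3 SD, computed separately for each screening campaign, cut at about 15% in these data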
Target sequence (P62136 whole entry, looked up): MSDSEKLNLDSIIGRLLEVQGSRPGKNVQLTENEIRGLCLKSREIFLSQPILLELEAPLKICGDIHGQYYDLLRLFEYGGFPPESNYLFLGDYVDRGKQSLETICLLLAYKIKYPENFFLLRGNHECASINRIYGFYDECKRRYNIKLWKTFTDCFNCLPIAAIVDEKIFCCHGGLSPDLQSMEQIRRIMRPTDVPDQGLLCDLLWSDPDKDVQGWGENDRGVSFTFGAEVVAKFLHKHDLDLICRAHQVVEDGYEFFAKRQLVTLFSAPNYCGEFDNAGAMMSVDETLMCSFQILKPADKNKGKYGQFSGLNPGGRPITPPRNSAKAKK
KLK7 zymogen act: activators of human kallikrein-7 zymogen; actives 0.9% (n = 370,000); purified proKLK7, EDANS-DABCYL substrate fluorescence; 100% is mature enzyme control, 0% vehicle; activation, % at 7 µM; AID 652039;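 active means activation above the mean of all tested compounds plus 3 SD, computed per campaign excluding outliers beyond control limits, cut at about 13% in these data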
Target sequence (P49862 whole entry, looked up): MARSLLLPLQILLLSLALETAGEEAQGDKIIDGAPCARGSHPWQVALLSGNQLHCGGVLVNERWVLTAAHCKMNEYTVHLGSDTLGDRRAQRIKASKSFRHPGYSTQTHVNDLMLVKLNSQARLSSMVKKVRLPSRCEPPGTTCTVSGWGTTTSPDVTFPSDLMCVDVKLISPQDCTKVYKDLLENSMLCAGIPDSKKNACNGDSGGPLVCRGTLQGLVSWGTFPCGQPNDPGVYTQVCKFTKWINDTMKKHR
PP5 primary: inhibitors of human protein phosphatase 5 (PP5) | P53041 | purified PP5c, OMFP substrate fluorescence | inhibition, % at 6.7 µM | actives 0.18% (n = 320,000);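 active means inhibition above the campaign's mean inhibition across all tested compounds plus 3 SD, cut at about 9.5% in these data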
PG9 binder: binds the HIV-1 gp120 antibody PG9. inhibition, % at 6.7 µM. TR-FRET gp120-PG9 antibody binding. actives 0.43% (n = 360,000). AID 624416; in the data active means inhibition above about 8.5%
JMJD2C inh: human JMJD2C demethylase inhibition. Q9H3R0. GST-JMJD2C(1-420) H3K9me3 demethylation, DELFIA europium. inhibition, % at 2.35 µM. actives 0.069% (n = 330,000). AID 2099;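 active means more than half of a compound's replicate wells show inhibition beyond 50%, single wells judged on their own value; inconclusive means some, but no more than half, of replicates pass 50% inhibition; inactive means no replicate passes 50% inhibition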;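 further: signal counts dimethyl H3K9 product captured on neutravidin plate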
KLK7 act conf: confirmation of human kallikrein-7 zymogen activators | shares compounds with KLK7 zymogen act | purified proKLK7, EDANS-DABCYL substrate fluorescence; scaled: vehicle 0, mature enzyme 100 | activation, % at 7 µM | actives 68% (n = 3,200) | AID 686949;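 active means activation, as change over the incubation, above the mean of all tested compounds plus 3 SD, cut at about 13% in these data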
EDANS-DABCYL int: fluorescence interference counter-screen for KLK7 activators; shares compounds with KLK7 zymogen act; EDANS-DABCYL substrate fluorescence interference, no enzyme, 4 h; solvent 0%, active enzyme control 100%; activation, % at 7 µM; actives 80% (n = 3,200);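 active means activation above the all-compound mean plus 3 SD, ignoring values outside control-based bounds, cut at about 4.8% in these data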;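 further: value is the 4 h activation minus the activation read at time zero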
EDANS interf: EDANS fluorescence interference in dose response, no enzyme; shares compounds with KLK7 zymogen act; EC50, µM; EDANS-DABCYL peptide fluorescence interference; actives 20% (n = 250);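 active means compounds that raise the fluorescence signal in this interference counterscreen, with EC50 at or below 10 µM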;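 further: intact quenched peptide substrate alone read at 355 nm excitation and 520 nm emission; signal is fluorescence gain from T0 to T4 after four hours at room temperature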
Of the large screens only hits and unclear results are named; the others gave an inactive call (follow-up assays come after a bar, where shown).

COc1ccccc1Oc1c(C)oc2c(CN3CCN(C)CC3)c(O)ccc2c1=O	KLK7 zymogen act 77 | KLK7 act conf 69 | EDANS-DABCYL int 76
Cc1cc(C(=O)NN=Cc2cccc(O)c2)n[nH]1	none (no result: PP1 inh, PP5 primary, PG9 binder, JMJD2C inh)
COCCCNC(=O)C[C@H]1C[C@H](C(=O)N2CCOCC2)[C@@]2(C)c3[nH]c4cc(-c5ccco5)ccc4c3CCN2C1=O	KLK7 zymogen act 82 (no result: PP1 inh, PP5 primary, JMJD2C inh) | KLK7 act conf 95 | EDANS-DABCYL int 130
CN1CCc2c(sc(NC(=O)c3ccc(S(=O)(=O)N4CCCCCC4)cc3)c2C(N)=O)C1	none (no result: NR1D1 modulator, KLK7 zymogen act, PG9 binder)
Cc1cc(=O)oc2c3c(cc(OCC(=O)N[C@@H](Cc4ccccc4)C(=O)O)c12)OC(C)(C)CC3	KLK7 zymogen act 32 | KLK7 act conf 41 | EDANS-DABCYL int 25 | EDANS interf inactive
CCOC(=O)c1cc(C(=O)OCC)c2ccccn2c1=O	KLK7 zymogen act 55 | KLK7 act conf 57 | EDANS-DABCYL int 68
O=C(Cc1ccccc1)Nc1ccc2oc(-c3cccnc3)nc2c1	KLK7 zymogen act 22 | KLK7 act conf inactive | EDANS-DABCYL int inactive
Cc1c(C)c2cc3c(C)coc3cc2oc1=O	none
C=CCNC(=O)CN1c2cccc3cccc(c23)S1(=O)=O	KLK7 zymogen act 13 | KLK7 act conf inactive | EDANS-DABCYL int 7.1
c1ccc(CC2CCN(C3=Nc4cccc5cccc3c45)CC2)cc1	none (no result: NR1D1 modulator, KLK7 zymogen act, PG9 binder)
COc1ccc(/C=C/C(=O)Nc2ccc(-n3nncc3-c3ccc(OC)c(OC)c3)cc2)cc1OC	KLK7 zymogen act 28 | KLK7 act conf inactive | EDANS-DABCYL int inactive
O=C(NCCCN1CCOCC1)c1cc2c(s1)-c1ccccc1OC2	KLK7 zymogen act 47 | KLK7 act conf 68 | EDANS-DABCYL int 65
CCOC(=O)NN1C(=O)c2ccccc2NC1c1ccc(OC)cc1 (centres undefined)	KLK7 zymogen act 36 | KLK7 act conf 20 | EDANS-DABCYL int 23
COc1cc(OC)c(-c2c3cc(O)c(=O)cc-3oc3cc(O)c(O)cc23)cc1OC	none
CCCCN(C)C(=O)CSc1nnc(-c2cccnc2)n1C1CCCCC1	none (no result: PP1 inh, PP5 primary, PG9 binder, JMJD2C inh)
COc1ccc(-c2cc(C(=O)OCC(=O)N(C)C)c3ccccc3n2)cc1	KLK7 zymogen act 50 | KLK7 act conf 39 | EDANS-DABCYL int 43
Cc1cc(=O)oc2cc(OC(=O)c3nn(C(C)C)c(=O)c4ccccc34)ccc12	KLK7 zymogen act 46 | KLK7 act conf 70 | EDANS-DABCYL int 79
COC(=O)C1=C(C)N(C)C(=NCc2ccccc2)NC1c1ccc(F)cc1 (centres undefined)	none (no result: PP1 inh, PP5 primary, JMJD2C inh)
COc1ccc2oc(=O)c(C(=O)N3CCN(C(=O)c4ccccc4)CC3)cc2c1	KLK7 zymogen act 21 | KLK7 act conf 25 | EDANS-DABCYL int 16 | EDANS interf inactive
Cc1cc(N/N=C/c2ccccc2)nc(NCc2ccccc2)n1	none
CCCCCCCCN1C(=O)[C@@H](CC(=O)NCc2cccc(C(F)(F)F)c2)C[C@@]2(C(=O)OC)C1=C[C@H](COCc1ccccc1)O[C@@H]2C	none (no result: PP1 inh, PP5 primary, PG9 binder, JMJD2C inh)
CC(c1ccccc1)C1CC(=O)N(Cc2ccco2)C1=O (centres undefined)	KLK7 zymogen act 118.7 | KLK7 act conf inactive | EDANS-DABCYL int inactive
CN(C)/C=C/C(=O)c1ccc(Br)cc1	none
CSc1ccc(C2NC(=O)c3ccccc3N2)cc1 (centres undefined)	KLK7 zymogen act 16.9 | KLK7 act conf 16.7 | EDANS-DABCYL int 12.7 | EDANS interf inactive
CCn1c2ccccc2c2cc(NC(=O)COC(=O)c3ccc(F)cc3F)ccc21	none (no result: PP1 inh, PP5 primary, PG9 binder, JMJD2C inh)
CCOC(=O)N1CCN(C2=Nc3cccc4cccc2c34)CC1	KLK7 zymogen act 55 | KLK7 act conf 18 | EDANS-DABCYL int 28
Cc1oc2c(CN3CCOCC3)c(O)ccc2c(=O)c1-c1ccc(Br)cc1	none
COC(=O)c1nc2nc(-c3cccs3)cc(C(F)(F)F)n2n1	KLK7 zymogen act 204.8 | KLK7 act conf 63.4 | EDANS-DABCYL int 66.9
COC(=O)C[C@H]1CC[C@H]2[C@H](COc3ccc(NC(=O)c4ccccc4F)cc3C(=O)N2C)O1	none (no result: PP1 inh, PP5 primary, PG9 binder, JMJD2C inh)
COc1cccc(Oc2c(C)oc3c(CN4CCCCC4)c(O)ccc3c2=O)c1	KLK7 zymogen act 61 | KLK7 act conf 61 | EDANS-DABCYL int 71
COc1ccccc1N1CCN(C2=Nc3cccc4cccc2c34)CC1	none
COc1ccc(/C=C2\CC3(OC(=O)c4ccccc4)CCCN2C3)cc1 (centres undefined)	none (no result: PP1 inh, PP5 primary, PG9 binder, JMJD2C inh)
CCOC(=O)N1CCN(S(=O)(=O)c2ccc(C(=O)Nc3sc4c(c3C#N)CCC4)cc2)CC1	none
NC(=O)c1ccc[n+]([C@@H]2O[C@H](COP(=O)([O-])OP(=O)(O)OC[C@H]3O[C@@H](n4cnc5c(N)ncnc54)[C@H](O)[C@@H]3O)[C@@H](O)[C@H]2O)c1	none (no result: PP1 inh, KLK7 zymogen act, PP5 primary, PG9 binder, JMJD2C inh)
Oc1[nH]c2ccccc2c1N=Nc1ccc(F)cc1	KLK7 zymogen act 97 | KLK7 act conf 36 | EDANS-DABCYL int 56
COc1ccc(CNC(=O)C[C@H]2C[C@H](C(=O)N(C(C)C)C(C)C)[C@@]3(C)c4[nH]c5cc(-c6ccco6)ccc5c4CCN3C2=O)cc1OC	KLK7 zymogen act 13 (no result: PP1 inh, PP5 primary, JMJD2C inh) | KLK7 act conf inactive | EDANS-DABCYL int 10
CC(=O)c1ccc2c(c1)C1C=CCC1C(C(=O)O)N2 (centres undefined)	none (no result: PP1 inh, PP5 primary, JMJD2C inh)
COC(=O)c1cc(S(=O)(=O)NCC2CCN(C(=O)C(=O)c3cccs3)CC2)cs1	none (no result: PP1 inh, PP5 primary, JMJD2C inh)
N#Cc1c(SCC(N)=O)nc2c(c1-c1ccncc1)CCCC2	none
Nc1cccc2c1C(=O)N(C(=O)c1cccc(S(=O)(=O)N3CCCCCC3)c1)C2=O	KLK7 zymogen act 19 | KLK7 act conf 258 | EDANS-DABCYL int 269
CC(=O)N1CCC2(CC1)CC(=O)c1cc(OCC(=O)NCc3ccc(C)cc3)ccc1O2	KLK7 zymogen act 35 | KLK7 act conf 26 | EDANS-DABCYL int 46
Cc1[nH]nc2c1C(c1ccc(Br)cc1)N(Cc1ccccc1)C2=O (centres undefined)	none (no result: PP1 inh, PP5 primary, JMJD2C inh)
C[C@H]1Cn2cnc(C(=O)N3CCN(c4ccccc4)CC3)c2C(=O)N1	none (no result: PP1 inh, PP5 primary, JMJD2C inh)
O=C(Nc1ccc(C2=CN(Cc3ccccc3)CCC2=O)cc1)OCc1ccccc1	KLK7 zymogen act 20 (no result: PP1 inh, PP5 primary) | KLK7 act conf inactive | EDANS-DABCYL int inactive
